Screening results deposited in PubChem by several laboratories.
CYP2C19 inhib: inhibitors of human CYP2C19; P33261; inhibition, % at 5 µM; 21% of 96,000 active; CYP2C19 Supersomes, luciferin-H EGE luminescence, 30 min;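 active = CYP2C19 inhibition above a set limit at 5 µM in the primary screen, cut at about 50% in these data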;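 also: plate controls were negative control wells for no effect and 2.5 mM tranylcypromine positive control for full effect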
CYP2C9 inhib: human CYP2C9 inhibition; inhibition, % at 5 µM; 20% of 96,000 active; CYP2C9 Supersomes, luciferin-H conversion, luminescence; P11712;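 active = blocking of liver enzyme CYP2C9 beyond about 50% at 5 µM, limit read from the data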
CYP2C9 act: CYP2C9 (human) activation; recombinant CYP2C9, luciferin-H conversion, luminescence; stronger effect = higher value; factor 1 = untreated enzyme, 0 = blocked; activation factor at 5 µM; P11712; 1.4% of 96,000 active;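 active = activation factor of 2 or more for CYP2C9 at a 5 µM dose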;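 also: 0 = sulfaphenazole-blocked wells and 1 = vehicle-only wells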
D1 mod: allosteric modulators of human D1 dopamine receptor. P21728. B-score at 10 µM. HEK293 D1, CRE-luciferase, dopamine EC30 potentiation; actives deviate in either direction. 5.9% of 58,000 active. AID 641;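 active = luminescence count or its row- and column-corrected plate score outside the 99.7% band of the plate's sample wells, on either side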
Target sequence (P21728 whole entry, looked up): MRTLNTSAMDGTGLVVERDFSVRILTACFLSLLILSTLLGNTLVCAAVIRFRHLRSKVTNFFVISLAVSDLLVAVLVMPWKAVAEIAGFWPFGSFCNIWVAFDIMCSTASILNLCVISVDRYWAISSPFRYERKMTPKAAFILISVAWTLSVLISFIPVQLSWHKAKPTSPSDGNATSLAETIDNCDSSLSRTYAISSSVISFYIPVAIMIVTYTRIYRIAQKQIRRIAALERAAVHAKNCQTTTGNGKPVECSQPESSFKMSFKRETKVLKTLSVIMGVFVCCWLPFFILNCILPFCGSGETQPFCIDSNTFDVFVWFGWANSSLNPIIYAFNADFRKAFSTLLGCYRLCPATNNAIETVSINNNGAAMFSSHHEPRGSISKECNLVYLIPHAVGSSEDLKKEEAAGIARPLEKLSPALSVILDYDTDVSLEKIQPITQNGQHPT
hDAT+cocaine: changed human dopamine transporter uptake under cocaine IC80. Q01959. LLC-PK1 hDAT cells, [14C]-dopamine uptake with cocaine IC80; actives deviate in either direction. B-score at 10 µM. 1.3% of 110,000 active. AID 449768;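 active = Z score or B-score, a plate-position-corrected score, falls beyond the plate's 99.7% confidence bounds, in either direction; inactive = both scores lie inside the 99.7% bounds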;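 also: scored against the spread of the other compound wells on the same plate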
CYP2C19 act: cytochrome P450 2C19 (human) activation. P33261. recombinant CYP2C19, luciferin-H EGE luminescence; stronger effect = higher value; 0 = fully inhibited enzyme, 1 = untreated enzyme. activation factor at 5 µM. 96,000 tested, under 10 active;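 active = activation factor of at least 2 at 5 µM in the primary screen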;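 also: 0 = wells with 2.5 mM tranylcypromine and 1 = vehicle-only wells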
* hit, by the source's call; · = no result given. In the library only some 28% were active in any assay of this set; here they are far more common.

SMILES	CYP2C19 inhib	CYP2C9 inhib	CYP2C9 act	D1 mod	hDAT+cocaine	CYP2C19 act
COCCCNC(=O)c1ccc(N(C)S(C)(=O)=O)cc1	-18	-20	1.2	0.017	-1.5	1.2
COc1ccc(Nc2nnc(SCC(=O)Nc3cc(C)on3)s2)cc1	-8	7	0.9	·	0.47	1.1
O=C(COC(=O)c1ccc(Br)o1)NCCCc1ccccc1	48	71*	0.3	0.071	-0.11	0.5
COCCn1c(=O)[nH]c2cc(C(=O)NCCCN3CCN(c4ccc(F)cc4)CC3)ccc2c1=O	11	14	0.9	-4.4*	-0.024	0.9
O=C(CC(c1ccccc1)c1ccccc1O)NCc1ccco1 (stereo not given)	49	51*	0.5	·	1	0.5
Cc1ccc(CSc2nnc(-c3ccccn3)n2C)cc1	20	5	0.9	1	0.39	0.8
CC(C)CCn1c(CN2CC(C)OC(C)C2)nc2c1c(=O)n(C)c(=O)n2C (stereo not given)	·	·	·	0.06	·	·
O=C1c2oc3ccccc3c(=O)c2C(c2ccc(Br)cc2)N1c1ncccn1 (stereo not given)	·	·	·	0.66	·	·
c1ccc(SCCOCCn2cncn2)cc1	78*	19	0.8	-1.1	0.44	0.2
COC(=O)c1ccc(NC(=O)c2ccccc2N(C)S(C)(=O)=O)cc1	62*	38	0.6	0.44	-2.7*	0.4
CCN(CC)c1ccc(NC(=O)COC(=O)C23CCC(=O)N2c2ccccc2S3)cc1 (stereo not given)	8	33	0.7	·	0.15	0.9
COc1ccccc1C1NC(c2ccccc2OC)C(C)C(=O)C1C (stereo not given)	100*	67*	0.3	·	-0.24	0
CCOc1cc(NC(=O)c2ccccn2)c(OCC)cc1NC(=O)CC(C)C	32	44	0.6	0.048	-0.45	0.7
COc1ccc(Cn2nnnc2C(c2cccs2)N2CCN(c3ccccc3)CC2)cc1 (stereo not given)	6	28	0.7	-0.38	-0.39	0.9
COc1ccc(-c2nnc(SCc3nnc(-c4ccccc4)o3)n2C)cc1OC	14	20	0.8	2.9	1.4	0.9
Cn1c(SCC(=O)N(C2CCCCC2)C2CCCCC2)nnc1-c1cccs1	47	8	0.9	0.27	-0.26	0.5
O=C(CSc1nc2ccncc2[nH]1)Nc1ccccc1C(F)(F)F	60*	48	0.5	-0.12	-0.56	0.4
Cc1ccc(C(C)C)c(OCc2ccc(-c3nnco3)cc2)c1	86*	40	0.6	-0.76	-0.038	0.1
COc1ccc(Cn2ccnc2)cc1Br	92*	88*	0.1	·	-0.35	0.1
Cc1nn(-c2ccccc2)c(C)c1/C=N\NS(=O)(=O)c1ccc(Cl)cc1	98*	99*	0	·	-0.016	0
N#CCCN1CCN(C(=S)c2ccc(-c3cccc(Cl)c3)o2)CC1	93*	32	0.7	1	2.4*	0.1
CCOC(=O)C1CCCN(C(=O)c2cccs2)C1 (stereo not given)	39	18	0.8	0.27	-0.054	0.6
COCCNS(=O)(=O)c1ccc2c(c1)C(=O)c1cc(S(=O)(=O)NCCOC)ccc1-2	6	64*	0.4	0.16	0.2	0.9
CC#CCN1c2ccccc2[C@]23C[C@@H](C(=O)OC)N(C(=O)NCCBr)C2=NC(C(=O)OC)=C(C(=O)OC)[C@H]13	·	·	·	·	0.44	·
Cc1ccc(OCC(=O)Sc2ccc(C)cc2)cc1	52*	46	0.5	·	0.16	0.5
SMILES	CYP2C19 inhib	CYP2C9 inhib	CYP2C9 act	D1 mod	hDAT+cocaine	CYP2C19 act
Cc1cc(C)n(-c2nc3c(c(=O)[nH]c(=O)n3C)n2CCc2ccccc2)n1	25	2	1	3.8	-1.7	0.8
CC(C)(C)NS(=O)(=O)c1ccc(Oc2ncc(C(F)(F)F)cc2Cl)cc1	6	-9	1.1	·	-0.14	0.9
CC(C)COC(=O)c1cc(-c2ccc(/C=N/n3cnnc3)o2)ccc1Cl	23	38	0.6	-0.037	0.52	0.8
Cc1ccc(C(=O)NCc2ccco2)cc1S(=O)(=O)Nc1cccc(Cl)c1	87*	98*	0	·	-0.065	0.1
CC(C)C(C(=O)Nc1sc2c(c1C#N)CCCCC2)N1C(=O)c2ccccc2C1=O (stereo not given)	35	64*	0.4	·	-0.38	0.7
O=C(OCc1nc2ccccc2s1)c1ccc(Br)s1	16	12	0.9	·	-1	0.8
Cc1ccc(N2CCN(CC(=O)Nc3c(C(=O)C4CC4)oc4ccccc34)CC2)cc1	-12	0	1	·	0.41	1.1
Cc1ccc(C)c(NC(=O)CSc2nnc(CSc3nc(C)cc(C)n3)n2Cc2ccco2)c1	34	51*	0.5	0.24	1.7	0.7
Cc1ccc(S(=O)(=O)NCC(=O)NCc2ccncc2)cc1	·	·	·	·	-0.058	·
COc1ccc(CCNC(=O)c2cccnc2)cc1	35	29	0.7	·	-0.54	0.7
COc1cc(NS(=O)(=O)c2ccc(OC)c(OC)c2)cc(OC)c1	100*	74*	0.3	0.52	0.49	0
Nc1cc(=O)[nH]c(=O)n1CC1CC1	·	·	·	·	0.96	·
Cc1ccc(-c2cc(C(F)F)n3ncc(C(=O)Nc4ccc(S(=O)(=O)Nc5ccccc5C)cc4)c3n2)cc1	6	82*	0.2	·	-0.13	0.9
COC(=O)CCCNS(=O)(=O)c1ccc2ccccc2c1	·	·	·	·	0.25	·
CNNCc1ccc(C(=O)NC(C)C)cc1	·	·	·	·	0.11	·
Cc1csc(SCc2nnc(-c3ccccc3Br)o2)n1	60*	42	0.6	-1.2	1.4	0.4
O=C(CN1CCN(Cc2ccccc2)CC1)c1c[nH]c2ccccc12	13	27	0.7	-2.3	0.48	0.9
COC1CCCCC1Nc1cccc(SC)c1 (stereo not given)	29	9	0.9	-0.38	1.2	0.7
CC1CCC(C(C)C)C(OC(=O)CSc2n[nH]c(=O)[nH]c2=O)C1 (stereo not given)	-12	-2	1	-1	-0.3	1.1
O=C(c1cc(-c2ccc3c(c2)OCO3)on1)N1CCN(c2ccc(F)cc2)CC1	-3	-3	1	1.6	-1.3	1
Cc1ccc(N2CCN(/N=C/c3sccc3C)CC2)cc1	50	-179	2.8*	·	1.1	0.5
Cc1onc(-c2c(Cl)cccc2Cl)c1C(=O)NCCc1ccc(S(N)(=O)=O)cc1	33	73*	0.3	·	0.37	0.7
CC(OC(=O)c1cc2sccc2n1C)C(=O)NCc1ccco1 (stereo not given)	90*	79*	0.2	-1.2	0.48	0.1
